# Screens as filed in PubChem BioAssay.
# This is one part of a sample in which hits are shown more often than they occur.
# ST2 inh – IL1RL1 inhibition | Q01638 | AlphaLISA ST2-Fc/biotin-IL-33 interaction, 1 h | inhibition, % for hits at 17 µM | 78,000 compounds, 2.3% hits; in the data active means inhibition above about 30%
# Target sequence (Q01638 whole entry, looked up): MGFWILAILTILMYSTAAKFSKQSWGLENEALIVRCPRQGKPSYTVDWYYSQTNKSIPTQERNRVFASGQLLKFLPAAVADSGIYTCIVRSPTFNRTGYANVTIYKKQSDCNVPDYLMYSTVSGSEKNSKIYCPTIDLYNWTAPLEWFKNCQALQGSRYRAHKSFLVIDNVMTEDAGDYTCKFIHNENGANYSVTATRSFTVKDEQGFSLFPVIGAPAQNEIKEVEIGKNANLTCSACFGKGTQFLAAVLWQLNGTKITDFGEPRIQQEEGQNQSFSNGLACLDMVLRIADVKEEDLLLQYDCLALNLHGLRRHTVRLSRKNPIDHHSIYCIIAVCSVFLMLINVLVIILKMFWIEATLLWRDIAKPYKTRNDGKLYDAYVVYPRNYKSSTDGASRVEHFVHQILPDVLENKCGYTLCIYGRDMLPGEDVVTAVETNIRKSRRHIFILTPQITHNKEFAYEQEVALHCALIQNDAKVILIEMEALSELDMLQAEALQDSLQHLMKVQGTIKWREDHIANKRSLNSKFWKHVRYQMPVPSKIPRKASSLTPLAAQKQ
# An asterisk follows results filed as active; i = inactive.
SMILES,ST2 inh
CC1=C[C@@H](CNS(=O)(=O)c2cccc(C#N)c2)[C@H](C(C)C)C[C@H]1CC(=O)Nc1ccccn1,i
COc1ccccc1-n1c(O)c(C=Nc2ccc(C(F)(F)F)cc2)c2ccccc2c1=O,33%*
O=C(O[n+]1ccc(N2CCOCC2)cc1)N(c1ccccc1)c1ccccc1,i
O=C(CSc1c2c(nc3cc(Cl)ccc13)CCCC2)NCc1ccc2c(c1)OCO2,i
CC1(C)Cc2nc(C(C)(C)C)ncc2C(NCc2ccccn2)C1 (centres undefined),i
Brc1ccc2nc(-c3ccccn3)c(Nc3ccccc3)n2c1,i
Cn1cc(CN2CCN(C(=O)c3ccco3)CC2)c(-c2ccc(Oc3ccccc3)cc2)n1,i
CC1=CC[C@@H]2CN(C(=O)Cc3ccc(-n4nnnc4C)cc3)C[C@@H]2C1,i
Cc1nc(-c2ccc(O)cc2)cs1,i
COc1ccccc1C1C(C(=O)c2cccs2)=C(O)C(=O)N1c1ccccn1 (centres undefined),i
Cc1cccc(CSC2=NCCN2C(=O)C(C)Oc2ccccc2)c1 (centres undefined),i
O=C1CCCCN1CC(=O)N1CCOC(Cc2cccc(C(F)(F)F)c2)C1 (centres undefined),i
Oc1c(C=Nc2ccc(F)cc2)[nH]c2ccc(Br)c(Cl)c12,30%*
CN(C)c1ccc(/C=C2/SC(=Nc3ccccc3Cl)NC2=O)cc1,39%*
CC(=O)c1ccc(NC(=O)C(Cc2ccccc2)N2C(=O)c3ccccc3C2=O)cc1 (centres undefined),i
O=c1/c(=C\c2cccc([N+](=O)[O-])c2)sc2nc3ccccc3n12,i
Cc1cccc(-n2ccnc2CN2CCCC(N3CCC(CO)CC3)C2)c1 (centres undefined),i
CCOc1ccc(CN2CCc3ccccc3C2)cc1,i
CC(C(=O)N(C)C)N(C)Cc1cccn1S(=O)(=O)c1ccccc1 (centres undefined),i
O=C(NCc1ccccc1Cl)c1cccn2c(=O)c3sccc3nc12,i
O=C(O)c1cccc(N=Cc2cccc([N+](=O)[O-])c2O)c1,i
O=[N+]([O-])c1ccc(S(=O)(=O)n2nnc3ccccc32)cc1,i
Cc1ccc2oc(/C=C/c3nc4cc(C)ccc4o3)nc2c1,i
COc1ccc2nc3oc(C(=O)NCc4cccs4)cc3cc2c1,35%*
CCSCCOC(=O)C1=C(C)NC2=C(C(=O)CCC2)C1c1cccc(Br)c1 (centres undefined),i
SMILES,ST2 inh
COc1ccc(OC)c(C(N2CCOCC2)N2CCOCC2)c1,i
CC(C(=O)NCCn1ccnc1)N(c1ccccc1)S(C)(=O)=O (centres undefined),i
COc1cccc(C=Nc2ccc(N=Cc3cccc(OC)c3OC)cc2)c1OC,i
O=C1C(=Cc2ccc(Br)o2)C(=O)c2ccccc21,52%*
CCN(CC)C(=O)[C@@H](C)[C@@H]1CC[C@@]2(C)CC[C@H](NC(=O)c3cnccn3)[C@@H](C)[C@@H]2[C@H]1O,i
Nc1ccc(C(=O)Nc2ccc(-c3nc4ccc(NC(=O)c5ccc(N)cc5)cc4[nH]3)cc2)cc1,30%*
CCc1ccccc1NS(=O)(=O)c1ccc(CC(C)C)cc1,i
COc1cccc(/C=C2\C(=O)Nc3ccc(Br)cc32)c1OC,i
CCn1c2ccccc2c2nnc(SCC(=O)N3CCCc4ccccc43)nc21,i
Cc1nn(C(=O)c2cccs2)c(C)c1Sc1ccc(Cl)cc1,i
CCN(CC)CCCNC(=O)CN1C(=O)/C(=C\c2ccc(Cl)cc2)Sc2ccccc21,i
Cc1oc(-c2cccc(Br)c2)nc1CN1CCC(C(=O)O)CC1,i
O=C(C1CCC1)N1CCc2cc(S(=O)(=O)N3CCN(c4ccccc4Cl)CC3)ccc21,i
CC(=O)N(CN1C(=O)c2cc(Cl)c(Cl)cc2C1=O)c1ccc(C)cc1,i
CN(C)c1ccc(-c2nc3cc(NC(=O)Cc4ccccc4)ccc3o2)cc1,i
COc1ccc(N(N)Cc2ccccc2)cc1,50%*
O=C(Nc1ccccc1F)c1cnc2n(c1=O)CCS2,i
Cc1ccccc1C(=O)Nc1cccc([N+](=O)[O-])c1,i
Cc1cccc2cc(C3CC(c4ccccc4)=NN3C(=O)CCC(=O)O)c(=O)[nH]c12 (centres undefined),i
Cc1ccc(S(=O)(=O)N2CN3CN(C2)CN(S(=O)(=O)c2ccc(C)cc2)C3)cc1,46%*
COc1ccc(C2CC(C(F)(F)F)n3nc(C(=O)NC(C)c4ccccc4)c(Cl)c3N2)cc1 (centres undefined),i
O=C1C=C(c2cccs2)C[C@H](c2ccccc2)[C@H]1n1nnc([N+](=O)[O-])n1,41%*
COc1cc(NC(=O)/C=C/c2ccc(Cl)cc2)ccc1NC(=O)c1ccco1,i
COc1ccc(CCNC(=O)CC(c2ccccc2)c2ccccc2)cc1OC,i
O=C(COc1ccc(F)cc1)Nc1c(C(=O)Nc2ccccc2F)oc2ccccc12,i
SMILES,ST2 inh
CCc1ccc(C2CC(c3ccccc3)n3nc(N)nc3N2)cc1 (centres undefined),i
O=C1CC(c2ccc(O[C@@H]3O[C@H](CO)[C@@H](O)[C@H](O)[C@H]3O)cc2)Oc2cc(O)ccc21 (some centres undefined),i
CCOC(=O)C1Nc2c(ccc(C(=O)O)c2C)C2C=CCC12 (centres undefined),i
COc1ccccc1NC(=O)C1c2cc(OC)c(OC)cc2C(=O)N(C)C1c1cccs1 (centres undefined),i
CCCCn1cnc2cc(NCc3ccc(Br)cc3)ccc21,i
CCCCN(c1ccccc1)S(=O)(=O)c1cccc2nonc12,i
CN1C(=O)c2cccc3c(C(=O)c4ccccc4)ccc(c23)C1=O,i
CCCc1cnc(C)nc1NC1CC(=O)N(Cc2ccccc2Cl)C1 (centres undefined),i
Cc1cccc(OCC(=O)Nc2ccc(N3CCCC3)cc2)c1C,66%*
CN1CCN(c2nc3c(c(=O)n(C)c(=O)n3C)n2Cc2c(Cl)cccc2Cl)CC1,i
COc1ccc2cc3cc(C(=O)Nc4ccc(F)cc4F)oc3nc2c1,i
Cc1ccc2[nH]c(=O)nc(-c3ccccc3)c2c1,i
O=C(Nc1ccccc1[N+](=O)[O-])c1cccc(S(=O)(=O)N2CCCCC2)c1,43%*
CC1(C)OC(=O)C(=Cc2ccc(I)o2)C(=O)O1,93%*
O=C(CN1C(=O)/C(=C\c2ccc(Cl)cc2)Sc2ccccc21)NC1CCCC1,i
CN(c1ncccc1CNC(=O)c1ccc(=O)[nH]n1)C1CCCCC1,i
CC(=O)N1CCn2nc(C(=O)N3CCCC3c3ccccc3C)cc2C1 (centres undefined),i
COC(=O)c1ccc(CSc2nc3c(c(=O)n2-c2ccc(C)cc2)SCC3)o1,i
O=c1c2cnn(-c3ccccc3)c2ncn1Cc1cccnc1,i
COc1ccccc1-c1ccnc(-n2ncc(C(=O)NC(c3ccncc3)c3ccc(C)cc3)c2C)n1 (centres undefined),i
C[C@@H]1C(=O)O[C@H]2[C@H]1CC[C@@]1(C)Cc3sc(Nc4ccc(C(=O)O)cc4)nc3[C@@H](C)[C@H]21,85%*
N/C(=N/OC(=O)c1ccco1)c1ccc(Br)cc1,i
COc1ccccc1N1CCN(c2ccc([N+](=O)[O-])c3cccnc23)CC1,31%*
O=C(N1CCOC(C(F)(F)F)C1)C1(S(=O)(=O)c2ccccc2)CC1 (centres undefined),i
COc1cc(OC2OC(COC3OCC(O)(CO)C3O)C(O)C(O)C2O)c2c(-c3ccc(O)c(O)c3)cc(=O)oc2c1 (centres undefined),33%*
CCS(=O)(=O)Nc1ccc(-c2nc(CC3CCN(C)CC3)no2)cc1,i
COc1ccc(C2=Cc3cc(OC)c(OC)cc3/C(=C/c3ccccc3)O2)cc1,i
COc1cc(C(=O)N2CCCN(C)C3(CCN(C)CC3)C2)nc(OC)n1,33%*
Cc1nc(Cc2ccc(-n3ccnc3-c3nccn3C)cc2)n[nH]1,i
